Here are results for 13 molecules from PubChem BioAssay.

Where “and” joins values, the source holds several entries; their conditions need not be identical. Equal values may be shown once. For part of these data: Entries with a potency or affinity are not part of this list. This is one part of the list. Calls of active or inactive are those of the source. Unless noted, no rule for the calls is given here.

The target of experiment [1] is GTPase HRas (Homo sapiens) (UniProt P01112). Briefly: inhibitors of GTP binding to wildtype Ras, dose response, biochemical, multiplex bead flow cytometry (AID 1335;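 active = fitted half-maximal concentration within 10 nM to 100 µM, steepness 0.5 to 2, significant signal drop, low assay interference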). Conditions: bead-based flow cytometry, Bodipy-GTP binding to GST-Ras; at 100 µM (top of the series) unless noted. (In general: In flow cytometry, cells or beads pass a laser one at a time.)
GTPase HRas (Homo sapiens), sequence (P01112 whole entry, looked up): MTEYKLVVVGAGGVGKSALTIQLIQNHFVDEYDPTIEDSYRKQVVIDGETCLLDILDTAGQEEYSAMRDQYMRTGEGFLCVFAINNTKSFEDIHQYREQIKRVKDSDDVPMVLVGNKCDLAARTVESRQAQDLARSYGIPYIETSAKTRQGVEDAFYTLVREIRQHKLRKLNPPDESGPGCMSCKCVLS
The target is the same in experiment [2]. As to the kind of experiment: activated Ras mutant GTP binding inhibitors, dose response, biochemical, multiplex bead flow cytometry (AID 1341;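 active = dose-response curve with midpoint inside the tested range, moderate steepness, significant amplitude and little compound fluorescence or bead-attachment interference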;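 also: GST-tagged constitutively activated Ras mutant immobilized on beads and multiplexed with other GTPases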).
The target of experiment [3] is Ras-related C3 botulinum toxin substrate 1 (Homo sapiens) (UniProt P63000). Briefly: wildtype Rac1 GTP binding inhibitors, dose response, biochemical, multiplex bead flow cytometry (AID 1340;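 active = dose curve with midpoint inside tested range, moderate steepness, plateau gap beyond fit error, low compound glow and bead-link interference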). Conditions: GST-Rac1 beads, Bodipy-FL-GTP binding; at 100 µM (top of the series) unless noted.
In experiment [4] the test system is Ras-related protein Rab-7a (dog), GTP binding. As to the kind of experiment: Rab7 GTP binding inhibitors, potency, dose response, biochemical, wildtype, multiplex bead flow cytometry (AID 1336).
In experiment [5] the target is Cell division control protein 42 homolog (Homo sapiens) (UniProt P60953). Briefly: wildtype Cdc42 GTP-binding inhibitors, dose response, biochemical, multiplex bead flow cytometry, Bodipy-FL-GTP (AID 1334;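 active = fitted half-maximal concentration within the tested range, moderate curve steepness, significant signal drop, and little compound fluorescence or bead-linkage interference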). The settings on record: bead-based flow cytometry, Bodipy-FL-GTP binding to GST-Cdc42; at 100 µM (top of the series) unless noted.
Cell division control protein 42 homolog (Homo sapiens), sequence (P60953 whole entry, looked up): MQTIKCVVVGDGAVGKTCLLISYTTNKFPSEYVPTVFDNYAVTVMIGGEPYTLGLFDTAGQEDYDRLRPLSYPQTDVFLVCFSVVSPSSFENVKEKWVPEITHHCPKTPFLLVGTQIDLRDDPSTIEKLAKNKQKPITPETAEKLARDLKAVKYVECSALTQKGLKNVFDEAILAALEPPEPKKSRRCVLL
Experiment [6] addresses Regulator of G-protein signaling 16 (Homo sapiens) (UniProt O15492). Briefly: modulators of RGS–Galpha-o binding, primary screen, biochemical, multiplexed beads, flow cytometry, RGS4/7/8/16/19 (AID 1504).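 Also: fluorescently labeled Galpha-o bound to GDP with aluminium fluoride binding biotinylated RGS beads.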 The settings on record: multiplexed bead flow cytometry, measured here: RGS16 interaction, at 10 µM.
Experiment [7] addresses Regulator of G-protein signaling 19 (Homo sapiens) (UniProt P49795). The description is as above. Conditions: multiplexed bead flow cytometry, measured here: RGS19 interaction, at 10 µM.
In experiment [8] the target is Regulator of G-protein signaling 4 (Homo sapiens) + Guanine nucleotide-binding protein G(o) subunit alpha (Homo sapiens) (UniProt P49798+P09471). The description is as above. Conditions: multiplexed bead flow cytometry, at 10 µM.
Regulator of G-protein signaling 4 (Homo sapiens) + Guanine nucleotide-binding protein G(o) subunit alpha (Homo sapiens), sequence (P09471 whole entry, looked up): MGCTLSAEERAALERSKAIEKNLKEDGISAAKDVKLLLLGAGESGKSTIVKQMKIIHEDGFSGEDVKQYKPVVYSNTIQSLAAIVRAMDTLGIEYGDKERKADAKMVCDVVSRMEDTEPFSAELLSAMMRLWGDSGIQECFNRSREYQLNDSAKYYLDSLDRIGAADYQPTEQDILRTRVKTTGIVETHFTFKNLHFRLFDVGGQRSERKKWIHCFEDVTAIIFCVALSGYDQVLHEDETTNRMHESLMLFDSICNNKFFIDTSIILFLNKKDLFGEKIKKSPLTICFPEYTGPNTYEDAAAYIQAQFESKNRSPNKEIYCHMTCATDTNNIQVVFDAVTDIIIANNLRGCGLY
Regulator of G-protein signaling 4 (Homo sapiens) + Guanine nucleotide-binding protein G(o) subunit alpha (Homo sapiens), sequence (P49798 whole entry, looked up): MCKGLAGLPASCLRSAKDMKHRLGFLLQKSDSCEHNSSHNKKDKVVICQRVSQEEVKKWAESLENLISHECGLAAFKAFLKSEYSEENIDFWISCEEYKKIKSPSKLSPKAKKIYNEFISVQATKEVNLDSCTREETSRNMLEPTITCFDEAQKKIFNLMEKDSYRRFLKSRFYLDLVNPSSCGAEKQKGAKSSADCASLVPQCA
The target in experiment [9] is Regulator of G-protein signaling 7 (Homo sapiens) (UniProt P49802). The description is as above. Conditions: multiplexed bead flow cytometry, measured here: RGS7 interaction, at 10 µM.
In experiment [10] the target is Regulator of G-protein signaling 8 (Homo sapiens) (UniProt P57771). Described as above. The settings on record: multiplexed bead flow cytometry, measured here: RGS8 interaction, at 10 µM.
A short description of experiment [11]: disruption of biotin probe capture by avidin, counter-screen for RGS protein interaction modulators, biochemical, flow cytometry, bead-based (AID 1783;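 active = inhibition above 50%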;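 also: median green fluorescence of gated singlet beads compared with DMSO control wells; 0% = DMSO wells and 100% = complete loss of bead fluorescence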). The settings on record: streptavidin beads, fluorescein-biotin binding; at 10 µM, stronger effect = higher value. Background: The purpose of a counterscreen is to sort out artefacts and off-target activity.
Experiment [12] deals with Guanine nucleotide-binding protein G(o) subunit alpha (Homo sapiens) (UniProt P09471). Briefly: RGS8-Galphao binding modulators, confirmation, biochemical, multiplexed bead flow cytometry, single concentration (AID 1836; in the data active = binding response below about 72% or above about 130%; inactive = in between;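 also: Galphao activated as GDP AlF4 complex before binding bead RGS8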). The settings on record: bead-based flow cytometry RGS8-Galphao binding, fluorescence; at 10 µM; actives lie on both sides.
Guanine nucleotide-binding protein G(o) subunit alpha (Homo sapiens), sequence (P09471 whole entry, looked up): as the sequence (P09471 whole entry, looked up) above
Experiment [13] shares this target. Briefly: RGS7-Galphao binding modulators, confirmation, biochemical, multiplexed bead flow cytometry, single concentration (AID 1837; in the data active = response below about 75% or above about 130%; inactive = in between;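 also: fluorescent Galphao activated with GDP and aluminum fluoride binding bead-coupled RGS7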). Conditions: bead-based flow cytometry RGS7-Galphao binding; at 10 µM; actives lie on both sides.
Experiment [14] addresses Regulator of G-protein signaling 16 (Homo sapiens) + Guanine nucleotide-binding protein G(o) subunit alpha (Homo sapiens) (UniProt O15492+P09471). Briefly: modulators of RGS16-Galphao protein binding, confirmation, biochemical, single concentration, multiplexed bead flow cytometry (AID 1838; in the data active = response below about 74% or above about 130%; inactive = in between;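 also: Galphao activated as the GDP aluminium fluoride complex binding bead-coupled RGS16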). Conditions: bead-based flow cytometry, at 10 µM, actives lie on both sides.
In experiment [15] the target is Guanine nucleotide-binding protein G(o) subunit alpha (Homo sapiens) (UniProt P09471). As to the kind of experiment: modulators of RGS4-Galphao protein binding, confirmation, biochemical, single concentration, multiplexed bead flow cytometry (AID 1840; in the data active = binding response below about 74% or above about 130%; inactive = in between). Conditions: at 10 µM, actives lie on both sides.
Experiment [16] has as its target Guanine nucleotide-binding protein G(o) subunit alpha (Homo sapiens) + Regulator of G-protein signaling 19 (Homo sapiens) (UniProt P09471+P49795). As to the kind of experiment: regulators of RGS19-Galphao binding, confirmation, biochemical, single point, multiplexed bead flow cytometry (AID 1841; in the data active = response below about 50% or above about 160%; inactive = in between;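 also: 100% = no compound control and 0% = blank background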). Conditions: bead-based flow cytometry RGS19-Galphao binding; at 10 µM; actives lie on both sides.

Regulator of G-protein signaling 16 (Homo sapiens) + Guanine nucleotide-binding protein G(o) subunit alpha (Homo sapiens), sequence (O15492 whole entry, looked up): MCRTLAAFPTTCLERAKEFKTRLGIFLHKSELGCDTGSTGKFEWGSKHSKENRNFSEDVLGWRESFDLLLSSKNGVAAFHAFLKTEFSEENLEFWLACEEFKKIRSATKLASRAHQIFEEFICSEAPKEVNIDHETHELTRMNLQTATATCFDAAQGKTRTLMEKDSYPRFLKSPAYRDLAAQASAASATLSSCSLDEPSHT
Regulator of G-protein signaling 16 (Homo sapiens) + Guanine nucleotide-binding protein G(o) subunit alpha (Homo sapiens), sequence (P09471 whole entry, looked up): as the sequence (P09471 whole entry, looked up) above
Guanine nucleotide-binding protein G(o) subunit alpha (Homo sapiens) + Regulator of G-protein signaling 19 (Homo sapiens), sequence (P09471 whole entry, looked up): as above
Guanine nucleotide-binding protein G(o) subunit alpha (Homo sapiens) + Regulator of G-protein signaling 19 (Homo sapiens), sequence (P49795 whole entry, looked up): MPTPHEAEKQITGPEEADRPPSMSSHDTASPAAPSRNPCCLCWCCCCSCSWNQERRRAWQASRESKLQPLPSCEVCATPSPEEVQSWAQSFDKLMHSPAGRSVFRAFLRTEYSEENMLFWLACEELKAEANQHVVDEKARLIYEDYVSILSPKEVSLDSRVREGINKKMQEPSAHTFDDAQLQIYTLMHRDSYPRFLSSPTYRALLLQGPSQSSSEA

On to `O=C(O)c1ccccc1Sc1ncnc2sc3c(c12)CCC3`, for which the GTP binding, percent of control in experiment [1] worked out at 118%. Moreover, the molecule was called inactive in [2].
`CC(=O)Oc1ccc2c(c1)Oc1cc(OC(C)=O)ccc1C21OC(=O)c2ccccc21` gave a GTP binding signal, raw median fluorescence (lower = inhibition) (MCF (arbitrary fluorescence units)) in [3] of 720.
For `COc1ccc(C2CC(c3ccccc3)=NN2c2ccc(S(N)(=O)=O)cc2)cc1` (stereo not given), the GTP binding, percent of control in experiment [1] turned out to be 84.1%. Also, the outcome in [4] and in experiment [2] was inactive. Besides, the GTP binding signal, raw median fluorescence (lower = inhibition) (MCF (arbitrary fluorescence units)) in [3] was 260 and 239.
On to `O=C(Nc1nnc(-c2ccc3c(c2)OCCO3)o1)c1ccc(Cc2ccccc2)cc1`, for which, in experiment [1], the GTP binding, percent of control amounted to 83.9%. For the same molecule, the outcome in experiment [4] and in [2] was inactive. The same molecule gave a GTP binding signal, raw median fluorescence (lower = inhibition) (MCF (arbitrary fluorescence units)) in [3] of 144.
For `CCOc1ccc(/C=C2\SC(N3CCc4ccccc4C3)=NC2=O)cc1`, the GTP binding, percent of control in [1] is 59.8%. Also, the molecule was called inactive in experiment [2].
`Cc1cn2c(nc(=O)c3cccnc32)s1` displayed a GTP binding signal, raw median fluorescence (lower = inhibition) (MCF (arbitrary fluorescence units)) in [3] of 126.
In turn, `O=C(O)c1cc(Sc2ccc(Cl)cc2)nc2ccccc12` displayed a fluorescence, percent of control (lower = inhibition) in [5] of 55.8%. Also, the GTP binding, percent of control in [1] is 81.1%. The outcome in [4] and in experiment [2] was inactive. In [3], this molecule registered a GTP binding signal, raw median fluorescence (lower = inhibition) (MCF (arbitrary fluorescence units)) of 29.
For the molecule `O=C(O)/C=C/c1cn(Cc2ccccc2)nc1-c1cccs1`, the call in [2] was inactive.
Usually inhibition stands for how much of the control response was suppressed. As to `CCOc1ccc(NC(=O)CSc2nc3ccccc3c(=O)n2Cc2cccs2)cc1`, in [6], the RGS16–Galpha-o binding response is -1.24%. The RGS19–Galpha-o binding response in experiment [7] was 116%. In experiment [8], the RGS4–Galpha-o binding response is 84.3% (active). Besides, in experiment [9], the RGS7–Galpha-o binding response turned out to be 81.9%. Moreover, the RGS8–Galpha-o binding response in [10] stood at 75.5%. Also, the inhibition in experiment [11] is 1.1% (inactive). The figures for the binding response (% of control) in [12] and in experiment [15] were 101% (inactive) and 102% (inactive), respectively. The response (percent of control binding) in [13] was 104% (inactive); in experiment [16] it was 102% (inactive). Besides, in [14], the response (% of control binding) is 104% (inactive).
For `CCOC(=O)C1=C(c2ccccc2)N=C2SCC(=O)N2C1c1ccc(O)c(OC)c1` (stereo not given), the RGS16–Galpha-o binding response in experiment [6] came to 222%. In [7], the RGS19–Galpha-o binding response was -290%. For the same molecule, the RGS4–Galpha-o binding response in experiment [8] was 121% (active). In addition, the RGS7–Galpha-o binding response in [9] amounted to 122%. Also, the RGS8–Galpha-o binding response in [10] is 144%. Moreover, in experiment [11], the inhibition is 0% (inactive). The binding response (% of control) is 109% (inactive) in [12] and 106% (inactive) in experiment [15]. The figures for the response (percent of control binding) in experiment [13] and in experiment [16] were 108% (inactive) and 104% (inactive), respectively. Further, the response (% of control binding) in experiment [14] was 110% (inactive).
In the case of `CC(=O)c1ccc(NC(=S)NC(=O)CC(C)C)cc1`, in experiment [6], the RGS16–Galpha-o binding response was 21.8%. Also, the RGS19–Galpha-o binding response in experiment [7] was 162%. For the same molecule, the RGS4–Galpha-o binding response in [8] was 91.6% (active). In experiment [9], this molecule displayed an RGS7–Galpha-o binding response of 91.6%. In addition, the RGS8–Galpha-o binding response in [10] came out at 81.4%. Besides, in experiment [11], the inhibition was 3.2% (inactive). The binding response (% of control) in [12] is 99.1% (inactive); in experiment [15] it was 93.6% (inactive). Also, the response (percent of control binding) was 86.2% (inactive) in [13] and 87.5% (inactive) in [16]. The response (% of control binding) in experiment [14] is 93.9% (inactive).
On to `Cc1ccc(C)c(OCC(=O)N2CCN(C(=O)c3ccco3)CC2)c1`, for which the RGS16–Galpha-o binding response in [6] was 24.4%. For the same molecule, in experiment [7], the RGS19–Galpha-o binding response came to 113%. In addition, the RGS4–Galpha-o binding response in [8] was 83.7% (active). The same molecule yielded an RGS7–Galpha-o binding response in experiment [9] of 89.8%. This molecule also showed an RGS8–Galpha-o binding response in experiment [10] of 88.5%. In experiment [11], the inhibition was 2.8% (inactive). For the same molecule, the binding response (% of control) in [12] is 104% (inactive); in [15], 106% (inactive). Further, the response (percent of control binding) in [13] was 104% (inactive); in [16] it was 110% (inactive). Further, the response (% of control binding) in experiment [14] was 107% (inactive).
As to `C/C(=N\NS(=O)(=O)c1ccc(Br)cc1)c1cccs1`, the RGS16–Galpha-o binding response in [6] was -881%. In addition, the RGS19–Galpha-o binding response in experiment [7] was determined as 99.9%. Further, the RGS4–Galpha-o binding response in [8] was 120% (active). In experiment [9], this molecule had an RGS7–Galpha-o binding response of 106%. The molecule further registered an RGS8–Galpha-o binding response in experiment [10] of 95.4%. Also, the inhibition in experiment [11] was 1.5% (inactive). Besides, the binding response (% of control) in experiment [12] was 102% (inactive); in [15], 104% (inactive). Also, the figures for the response (percent of control binding) in experiment [13] and in [16] were 103% (inactive) and 99.1% (inactive), respectively. Besides, the response (% of control binding) in experiment [14] is 103% (inactive).
